Bioassay records as filed in PubChem BioAssay.
HSP90 inh = HSP90 inhibitors, primary screen, cell lysate, luminescence; inhibition, % at 5.6 µM; Rabbit reticulocyte lysate, luciferase refolding luminescence, 3 h; AID 1789, 2009; hit rate 0.91% among 290,000;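 active = inhibition above the screen-wide mean plus 3 SD, computed separately per campaign, cut at about 16% in these data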;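 also: 0% = DMSO wells and 100% = 60 µM geldanamycin wells; inhibitors lower the luminescence because luciferase stays unfolded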
HSF-1 act = HSF-1 activators, primary screen, NIH3T3-HGL cells, MG132 stress, luminescence, single point | NIH3T3-HGL HSF-1 luciferase reporter, 8 h; 100% = twice DMSO control signal | activation, % at 9 µM | hit rate 1.7% among 300,000;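 active = mean replicate activation of at least 50% with a set share of replicates each reaching 50%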;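 also: 0% = median of the neutral control wells and 100% = twice that signal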
dFosB activator = activators of delta FosB homodimer, primary screen, biochemical, fluorescence polarization, TAMRA-CDK5 oligo, single point. Protein FosB (Mus musculus), P13346. activation, % at 25 µM. purified delta FosB; percent of positive-control signal above neutral wells. hit rate 0.99% among 340,000. AID 493131, 2011;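 active = mean activation above about 17%, with every replicate also reaching it, limit read from the data, passing the limit was not always enough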
Target sequence (P13346 whole entry, looked up): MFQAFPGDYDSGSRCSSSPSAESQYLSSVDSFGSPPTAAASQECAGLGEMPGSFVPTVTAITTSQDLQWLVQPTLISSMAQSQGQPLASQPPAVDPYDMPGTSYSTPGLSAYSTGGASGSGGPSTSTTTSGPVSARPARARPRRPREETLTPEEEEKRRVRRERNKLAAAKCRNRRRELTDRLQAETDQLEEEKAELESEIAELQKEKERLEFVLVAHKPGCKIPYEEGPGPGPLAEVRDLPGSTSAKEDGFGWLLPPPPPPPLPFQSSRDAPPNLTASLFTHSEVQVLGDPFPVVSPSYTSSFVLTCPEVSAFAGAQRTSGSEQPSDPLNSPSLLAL
Platelet DG rel = inhibitors of platelet dense granule secretion, primary screen, cell-based, MLPCN, human platelets | human platelet-rich plasma, SFLLRN dense granule ATP release, luminescence | AID 1663, 2009 | inhibition, %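 (compounds screened at 7.5 µM in platelet-rich plasma)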 | hit rate 0.22% among 300,000;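 active = mean replicate score, as percent of positive control, at or above 50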
MPTP inh = mitochondrial permeability transition pore inhibitors, primary screen, biochemical, isolated mouse mitochondria, absorbance; Ca2+ swelling absorbance, 30 min; inhibition, % at 10 µM; hit rate 1.4% among 360,000; AID 602449, 2012;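 active = inhibition of 50% or more, scaled per plate between neutral and stimulator controls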;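 also: 0% = DMSO wells given calcium and 100% = 1 mM EGTA wells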
HSF1 inh = HSF1 inhibitors in luciferase reporter cells, primary screen, cell-based, NIH3T3, luminescence; AID 2098, 2009; NIH3T3-HGL HSE-luciferase, MG132-induced, luminescence 8 h; active compounds read low; hit rate 0.77% among 300,000; activity change, negative = inhibition, % at 7.5 µM (by protocol);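 active = more than half of replicate wells show activity change below -50%, luminescence cut by over half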;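 also: luciferase reports HSF-1 transcriptional activity via heat shock element; 0% = median of DMSO wells and -100% = zero luminescence signal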
MPTP counter = fluorescence retest of MPTP screen hits in isolated mitochondria, single concentration. shares compounds with MPTP inh. membrane potential, Rhodamine 123 fluorescence. inhibition, % at 10 µM. hit rate 78% among 5,000. AID 624504, 2012; in the data active = inhibition above about 22%;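 also: 0% = DMSO vehicle and 100% = positive control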
MPTP swell DR = mitochondrial permeability transition pore inhibitors, dose response, biochemical, absorbance, uHTS hits | shares compounds with MPTP inh | IC50, µM | isolated mitochondria swelling | hit rate 58% among 780 | AID 651561, 2012; in the data active = IC50 below about 20 µM
MPTP counter DR = fluorescent counter-screen in isolated mitochondria, dose response, counter-screen for MPTP inhibitor project, biochemical, fluorescence, uHTS hits. shares compounds with MPTP inh. isolated mitochondria counterscreen, fluorescence read-out. IC50, µM. hit rate 49% among 780; in the data active = IC50 below about 80 µM
Numbers without * were called inactive; i = inactive; ? = inconclusive; nt = no result shown; + = active, no number. Most compounds without a hit are left out; they make up all but 4.9% or so of the library.

SMILES | HSP90 inh | HSF-1 act | dFosB activator | Platelet DG rel | MPTP inh | HSF1 inh | MPTP counter | others
COc1ccc(NC(=O)COc2ccc3c(C)cc(=O)oc3c2)cc1S(=O)(=O)N1CCCCC1 | nt | -10.8 | 5.3 | 12.1 | 0.6 | -5.9 | nt
CC(C)CNC(=S)N1CCC(c2nc(-c3ccc(F)cc3)no2)CC1 | -6.2 | nt | -12.5 | nt | 95.3* | nt | 94.2*
O=C(C[C@@H]1C/C=C\CCCC(=O)OC[C@@H]2CCCN2C1=O)N[C@@H](CO)Cc1ccccc1 | nt | nt | -7.5 | nt | 0.2 | nt | nt
COc1ccc(C2c3[nH]c4ccccc4c3C[C@H]3C(=O)N(C4CCN(Cc5ccccc5)CC4)CC(=O)N23)cc1OC (stereo partly specified) | -1.9 | 28.6 | -11.8 | -5.8 | -2.0 | 0.1 | nt
CC(C)C1O/C(=N/C(=O)Nc2ccc(Cl)c(Cl)c2)NC1=O (stereo unspecified) | 7.7 | 7.7 | -4.1 | 10.7 | 92.9* | 15.8 | 91.6*
CCN(CC)C(=O)Cn1cc(SCC(=O)NC2CCCCC2)c2ccccc21 | nt | nt | nt | nt | 0.5 | nt | nt
COc1ccc(NS(=O)(=O)c2cccc(NC(=O)c3ccc(S(=O)(=O)N4CCCCCC4)cc3)c2)cc1 | 1.9 | -10.2 | -0.6 | -16.9 | 84.5* | 7.4 | 85.7*
CCN1CCN(c2ccc(S(=O)(=O)N3CCCCC3)cc2NC(=O)/C=C/c2ccc(OC(F)F)cc2)CC1 | nt | 19.2 | -23.0 | -18.8 | 9.0 | -0.4 | nt
O=C1CCC(CCC(=O)N2CCCC(C(=O)c3cccc(C(F)(F)F)c3)C2)=NN1 (stereo unspecified) | -2.3 | 23.2 | -7.1 | -5.0 | -0.6 | -4.0 | nt
Cc1cc(SCC(=O)N/N=C/c2ccc(O)cc2O)nc2ccccc12 | 3.2 | -16.7 | 3.7 | 12.7 | 68.1* | -8.7 | 71.3*
Cc1cc(C)c2sc(N(CCCN(C)C)C(=O)c3ccc(S(=O)(=O)N4CCCc5ccccc54)cc3)nc2c1 | nt | -0.3 | -10.6 | 1.7 | 63.6* | 1.5 | -16.1
O=C(CSc1nc2cc(Cl)ccc2o1)Nc1ccc(N2CCOCC2)cc1 | 2.7 | 19.0 | -1.0 | -2.3 | 50.9* | 5.9 | 67.6*
C/C(CC(=O)NCc1ccccc1)=N\NC(=O)c1cnccn1 | -2.0 | 8.6 | -14.5 | 5.4 | 0.7 | -1.1 | nt
COc1cccc(C(=O)Nc2ccc(C(=O)c3ccccc3)cc2)c1 | 1.9 | 15.4 | -17.0 | 0.8 | -0.2 | 16.2 | nt
COc1ccc(S(=O)(=O)NCCC(=O)N2CCCN(C)CC2)cc1 | nt | nt | -6.8 | nt | 0.1 | nt | nt
CCOC(=O)/C=C/C(=O)OCC(=O)Nc1ccc(OC)c(Cl)c1 | 0.1 | 48.1 | -4.4 | 10.5 | -1.1 | 15.6 | nt
COC(=O)c1ccc2ccccc2n1 | nt | 18.8 | nt | 0.6 | -1.9 | 4.7 | nt
Cc1[nH]n(-c2cccc3ccccc23)c(=O)c1/C=N/c1sc2c(c1C#N)CCC2 | 6.0 | 22.0 | -8.6 | -2.4 | 0.3 | -3.2 | nt
Cc1cc(C)cc(OCC(O)CN2CCC(CN3C(=O)c4cccc5cccc(c45)C3=O)CC2)c1 (stereo unspecified) | nt | 5.1 | 51.9* | -3.2 | 98.5* | 2.0 | 100.4*
N#Cc1cccc(NC(=O)c2cc(C3CCCCN3C(=O)c3cccs3)on2)c1 (stereo unspecified) | nt | nt | nt | nt | -0.2 | nt | nt
O=C(O)c1ccc(CNC(=O)C23CC4CC(CC(C4)C2)C3)cc1 | 1.2 | -21.4 | -3.9 | -1.2 | -1.7 | -7.1 | nt
Cc1ccc(Nc2nc(N)nc(COC(=O)c3ccc(Br)o3)n2)cc1 | nt | nt | 0.8 | nt | -0.1 | nt | nt
CNC(=S)Nc1ccc([N+](=O)[O-])c(C)c1 | 2.5 | -14.4 | -10.3 | 25.5 | 62.4* | -0.5 | 78.4*
Cc1nc2ccc(NS(=O)(=O)c3cccc([N+](=O)[O-])c3)cc2s1 | nt | nt | 1.6 | nt | 55.2* | nt | 71.7*
Cc1nc(NCCc2ccccc2)c2oc3ccccc3c2n1 | 6.2 | -3.6 | -34.5 | -1.9 | 97.3* | -0.8 | 75.4*
SMILES | HSP90 inh | HSF-1 act | dFosB activator | Platelet DG rel | MPTP inh | HSF1 inh | MPTP counter | others
Cc1onc(-c2ccccc2Cl)c1C(=O)Oc1cccc2cccnc12 | 4.8 | 16.4 | -8.2 | 5.4 | -0.1 | 8.5 | nt
NC(=NCCc1ccccc1)c1cccc([N+](=O)[O-])c1 | -1.9 | -4.1 | -3.2 | -2.9 | -0.8 | 1.2 | nt
CCn1c(SCC(=O)Nc2ccc(F)cc2)nnc1C1CC1 | -1.7 | 5.6 | -5.4 | -0.1 | -0.2 | -0.4 | nt
COc1ccccc1NS(=O)(=O)c1cc(NC(=O)c2ccc(Cl)nc2)ccc1Cl | 1.8 | -6.7 | -5.1 | -2.6 | 55.6* | 8.4 | 72.4*
COc1cc(/C=C/C(=O)OCC(=O)NCCc2ccc(F)cc2)ccc1OC(F)F | nt | nt | 6.7 | nt | -2.3 | nt | nt
Cc1ncoc1C(=O)NC1CCCc2c1cnn2-c1ccc(C(C)(C)C)cc1 (stereo unspecified) | 2.3 | -7.3 | -19.6 | 2.7 | 79.4* | -2.9 | 93.6*
COc1cccc(C(=O)N2CCC[C@@H]2C(=O)N2CCC[C@@H]2C(=O)NCc2ccccc2Cl)c1 | nt | nt | nt | nt | 0.5 | nt | nt
Cc1cc(C(=O)NC2CCCc3c2cnn3-c2ccc(C)c(C)c2)n(C)n1 (stereo unspecified) | -2.5 | -11.7 | -12.5 | -3.8 | 93.0* | -5.6 | 87.1*
CC(=O)C1=NN(c2ccc(Cl)cc2)C(c2ccc3c(c2)OCO3)N(C(C)=O)N1C (stereo unspecified) | 2.9 | 7.7 | -0.7 | 6.4 | 0.8 | 7.1 | nt
COC(=O)Cc1ccc(NC(=S)NCCSc2ccc(Cl)cc2)cc1 | 3.6 | 5.7 | -7.1 | -5.0 | 62.8* | 13.2 | 77.0*
O=C(NCc1ccccn1)c1cc(-c2ccccc2)nc2ccccc12 | -2.1 | 2.2 | 3.0 | -0.7 | 5.8 | -1.9 | nt
Cc1ccc(OCCCCn2ccnc2C)c(C)c1 | 1.5 | -4.9 | -1.2 | 0.4 | 61.1* | 0.1 | 27.0*
O=C(Nc1cccnc1)Nc1ccc(Br)cc1Cl | -2.3 | 20.0 | -7.8 | 2.0 | 57.6* | -0.9 | 80.4*
CCOc1ccc(NS(=O)(=O)c2cc(NC(=O)c3ccc(C)cc3)ccc2Cl)cc1 | -4.0 | 9.0 | -5.1 | 14.3 | 89.6* | 3.1 | 55.9*
O=c1[nH]nc(Cc2ccc(-c3ccc(Cl)cc3)o2)c2ccccc12 | 4.6 | 4.2 | 3.3 | 4.7 | 64.5* | 3.3 | 19.6 | MPTP swell DR=>100;MPTP counter DR=10*
Cc1ccc(S(=O)(=O)Nc2ccc3nc(N)sc3c2)cc1 | -0.6 | -11.2 | -5.2 | -14.9 | 84.7* | 0.9 | 37.5*
C[C@@H]1CN([C@@H](C)CO)S(=O)(=O)c2ccc(Br)cc2O[C@@H]1CN(C)C(=O)c1ccccn1 | nt | nt | nt | nt | -1.1 | nt | nt
C[C@H](O)[C@@H]1CN2CCc3c([nH]c4ccccc34)[C@@H]2C[C@@H]1N(C)C(=O)NC1CCCCC1 | nt | nt | nt | nt | -1.0 | nt | nt
CCOC(=O)c1nnc(-c2cccs2)nc1Oc1ccc(Cl)cc1 | -5.2 | 2.3 | 0.9 | -2.6 | + | -3.0 | -5.1 | MPTP swell DR=>100;MPTP counter DR=>80
O=[N+]([O-])c1ccc(N=Nc2ccc(O)cc2O)cc1 | -1.0 | -12.0 | -11.1 | ? | 84.3* | 13.9 | 80.3*
O=C(COc1ccc(CO)cc1)Nc1ccc(F)cc1 | -1.7 | 23.4 | -4.3 | 1.1 | -0.4 | 9.2 | nt
